In PubChem BioAssay AID1241 (SRMLSC, 2008):
The campaign covered roughly 1,200 compounds. About 840 (70%) were called active. The rule behind the calls is not given here. So high a share suggests a set chosen from earlier hits. Only a sample is shown. Potency and affinity values are given separately.

Assay: NF-kB promoter reporter activators, neuronal cells, dose response, cell-based, SH-SY5Y, luciferase (AID 1241)
Conditions: series mostly up to 30 µM

Fold induction over control, inactive:
C(=C\c1nc(-c2ccccc2)no1)/c1ccccc1, CNc1oc(/C=C/c2ccccc2)nc1C#N, CCc1ccc(-c2nn(-c3ccccc3)cc2CSC(=N)N)cc1, O=C(Nc1ccc2c(c1)OCCO2)c1cccs1, Cc1cccc(-c2noc(-c3ccc(Cl)cc3[N+](=O)[O-])n2)c1, Cc1ccccc1-c1noc(-c2ccccc2F)n1, CCOC(=O)c1sc(-c2ccc(OC)cc2)cc1N, COc1ccc(-c2cc(=O)c3cc(C)ccc3[nH]2)cc1, N#CC(=C1CCCC1)c1nc(-c2ccccc2)cs1, Nc1nc(-c2ccc3c(c2)CCCC3)cs1, O=c1oc2cc(Br)ccc2n1CSC1=NCCS1, CCCCOC(=O)Nc1ccc2c(C)cc(=O)oc2c1, O=C(Nc1ccc(Cl)cc1)c1ccc(Br)cc1F, Cc1ccc(C(=O)Nc2ccc3c(c2)nc2n3CCSC2)cc1, CN1C(=O)/C(=C\C=C2/CCCN2C)N(C)C1=S, Nc1nonc1-c1noc(COc2ccccc2Cl)n1, COc1ccc(C(=O)NNC(=S)Nc2ccccc2)cc1, Cc1cccc(Nc2nc3c(s2)CCCC3)c1, COc1ccccc1CNc1ccc(CNc2ncn[nH]2)cc1, Oc1ccccc1CNc1ccc(Br)cn1, O=C(NCCCn1ccnc1)c1cc(-c2ccccc2)on1, O=C(NCCCN1CCOCC1)c1cc(-c2cccs2)on1, Cc1csc2nc(CSc3ccc(Cl)cc3)cn12, O=C(Cc1cn2ccsc2n1)OCc1ccccc1, CCOc1cccc2cc(-c3csc(NC(=O)CCC(=O)NCCCN4CCC(C)CC4)n3)c(=O)oc12, Cc1ccc(Nc2ncnc3c2oc2ccccc23)cc1, Cc1ccc(N2C(=O)C(NC(=O)c3ccccc3)(C(F)(F)F)C3=C2CC(C)(C)CC3=O)cc1 (centres undefined), COCCn1nnnc1C(CC(C)C)N1CCN(c2cccc(OC)c2)CC1 (centres undefined), CC(C)(C)NC(=O)C[n+]1ccc(C(N)=O)cc1, O=C(NCC1CCCO1)c1cc(-c2ccccc2)on1 (centres undefined), COc1ccc2c(c1)CCc1c(C(=O)NCC(C)C)noc1-2, C/C(=N\NC(=O)c1ccoc1C)c1cccnc1, CC(/C=N/NC(=O)c1cccs1)=C\c1ccco1, Cc1ccc(N=C/C(C(=O)C(F)(F)F)=C(\O)c2ccco2)cc1Cl, CC(=O)CSc1ncnc2c1cnn2-c1ccccc1, O=[N+]([O-])c1ccc(F)cc1OCc1nc(-c2cccs2)no1, Cc1ccccc1-c1nnc(SCc2ccccc2F)o1, CCCn1c(/C=C/c2ccccc2)nc2ccccc21, CCCCCNc1nc(-c2ccccc2)cs1, COc1ccc(-c2csc(-c3ccc(C(=O)O)cc3)n2)cc1, CC1=C/C(=N\OS(=O)(=O)c2ccccc2)C(C(C)C)=CC1=O, CCOc1ccc2ccccc2c1CNCCN1CCOCC1, COc1ccccc1-c1noc(-c2ccccc2)n1, CC(=O)Nc1ccc(-c2cn3cc(C)ccc3n2)cc1, CCOc1ccc(/C=N/n2c(SC)nnc2-c2ccccc2)cc1OCC, CC(=O)Oc1ccc(/C=N/NC(=S)Nc2ccccc2)cc1, O=C(Cc1ccccc1F)Nc1ccc(SC(F)F)cc1, Cc1ccc(C(=O)Nc2ccc3nc(C)sc3c2)s1, O=C(NC(=S)Nc1cccc(-c2ccc(CO)o2)c1)c1cccs1, Cc1nc(NC(=O)c2cccs2)ccc1Br, COC(=O)c1ccc2nc(NC(=O)C(C)C)sc2c1, CN(C)CCCN(C(=O)/C=C/c1cccs1)c1nc2c(F)cccc2s1, CC1Cc2ccccc2N1C(=O)/C=C/c1cccc(F)c1 (centres undefined), CN1C(=O)/C(=C/C=C2\SCCN2C)N(C)C1=S, C=C(C(=O)c1ccccc1)C(C)C(=C)C(=O)c1ccccc1, O=C(/C=C/Sc1ccccc1)c1ccccc1, Cc1cccc(/C(N)=N/OC(=O)c2ccco2)c1, O=C(N/N=C\c1ccc(Oc2ccccc2)cc1)c1csnn1, O=C(/C(C=Nc1ccc(Br)cc1)=C(/O)c1ccco1)C(F)(F)F, O=C1/C(=C/c2cccs2)CCC1C1CCCC1 (centres undefined), O=C(c1ccccc1)c1nnc(-c2ccccc2F)o1, CC1=CC(c2ccccc2)=Nc2ccc(C)cc2N1, CCOc1ccc(-c2nc3ccccc3c(=O)o2)cc1, COc1ccc(C2=NN(C(C#N)c3ccc(OC)cc3)C(c3ccccc3)C2)cc1 (centres undefined), CN1CCN(Cc2nc3ccccc3c(=O)n2Cc2nc(-c3ccc4ccccc4c3)cs2)CC1, CCSc1ncc(/C=N/Nc2ccc(Cl)cc2)n1C, CCOC(=O)c1[nH]c2c(c1C)C(=O)CC(c1ccco1)C2 (centres undefined), CCCC(O)(CCC)C(=O)NN(C(=O)CCl)c1ccccc1, O=C(O)CCCNC(=O)Nc1ccccc1, CC(C)c1cc(C(=O)Nc2cc(Cl)ccc2O)no1, O=c1[nH][nH]cc1C=Nc1ccccc1O, O=c1oc2cc(Cl)ccc2n1CSc1nc2ccccc2s1, CN1CCN(Cc2cc(Cl)c3cccnc3c2OC(=O)c2cccs2)CC1, COC(=O)CSc1nc2ccc(C)cc2cc1C#N, COCCNC(=O)c1cc(-c2cccs2)on1, CCOC(=O)CC(=O)CSc1nc2ccc(C)cc2cc1C#N, O=c1[nH]c(=O)n([C@H]2C[C@H](O)[C@@H](CO)O2)cc1C(F)(F)F, COc1cc(C(Nc2ccccn2)c2ccc3ccc(C)nc3c2O)cc(OC)c1O (centres undefined), Cc1c(NC(=O)CSc2cccc3cccnc23)c(=O)n(-c2ccccc2)n1C, Cc1ccc(COn2c(-c3ccc(Cl)cc3)nc3ccc([N+](=O)[O-])cc32)cc1, CCOC(=O)C(C)On1c(-c2ccc(Cl)cc2)nc2ccc([N+](=O)[O-])cc21 (centres undefined), CCN1CCCc2cc(CN(CCN3CCOCC3)C(=S)Nc3cccc(Cl)c3)ccc21, CCc1nc(Sc2nnnn2-c2ccccc2)c2c3c(sc2n1)CCCC3, CCC/C=N/Nc1nc2ccccc2s1, CCCNC(=O)c1cc(-c2ccc(OC)cc2)on1, COc1ccc(C(=O)c2oc3ccc(OC)cc3c2N)cc1, O=c1cc(-c2ccc3c(c2)OCCO3)oc2ccc(Cl)cc12 10.2 [at 3.75 µM], N/C(=N\OC(=O)COc1ccc(Cl)cc1Cl)c1ccncc1, Brc1ccc(-c2nc3ccccc3s2)s1, COc1cccc(-c2nc3ccccc3s2)c1O, Cc1ccc2[nH]c(-c3ccccc3)cc(=O)c2c1, Cc1ccc(-c2cc(=O)c3cc(C)ccc3[nH]2)cc1, Clc1ccc2nc3c4ccccc4cnn3c2c1, C/C(N)=C(/C#N)C(=O)CSc1nnc(-c2ccccc2Br)o1, CCOC(=O)/C(=C\c1ccc(OC(F)F)cc1)C1=Nn2c(nnc2-c2ccc(Cl)cc2)SC1, CC(OC(=O)CCc1nc2ccccc2c(=O)[nH]1)C(=O)c1ccc(C(C)(C)C)cc1 (centres undefined), CCCOC(=O)c1ccc(NC(=O)CC(C)(C)C)cc1, COc1ccc(-c2cc(-c3ccccc3)c(C#N)c(S(C)(=O)=O)n2)cc1, CC1=CN2C(=N)/C(=C/c3ccco3)C(=O)N=C2S1, Cc1cc(NC2CCCCC2)n2c(n1)nc1ccccc12, Cc1cccc(-c2c(O)cc(=O)[nH]c2Cl)c1, CC(C)Oc1ccc2c(=O)c(-c3ccccc3)coc2c1, CCOc1cc(/C=C2/NC(=O)N(Cc3ccccc3F)C2=O)ccc1O, Cc1cc(C)nc(Sc2nc(C)nc3c2oc2ccccc23)n1, COC(=O)C1C(=O)/C(=C/N(C)C)C(=O)CC1(C)C (centres undefined), Clc1ccc(-c2cc(CSc3ccccc3)on2)cc1, O=C(NCCN1CCOCC1)c1cc(-c2cccs2)on1, O=C1N/C(=C/c2ccc(N3CCOCC3)o2)C(=O)N1c1ccccc1, CCOc1ccc(C2=NNC(c3cccs3)=Nc3ccc(OC)cc32)cc1, COc1ccc(/C=N/n2c(-c3cccs3)n[nH]c2=S)cc1, COc1ccc(/C=N/Nc2ccc([N+](=O)[O-])cc2S(=O)(=O)N2CCN(C)CC2)cc1, COc1ccc(/C=N/NC(=O)COc2ccccc2-c2ccccc2)cc1, COC(=O)N/N=C(/c1ccccc1)C1CCCCC1, CNC(=S)N/N=C(\C)c1ccc(N2CCOCC2)cc1, O=c1c2c(nc3cc(-c4cccc(Cl)c4)[nH]n13)CCC2, O=C(Nc1ccc2ccccc2c1)c1cnccn1, c1ccc(Nc2nc3ccccc3o2)cc1, NC(N)=N/N=C/c1ccc(OCc2ccc(Cl)cc2)cc1, Cn1cccc1/C=C1\Cc2ccccc2C1=O, COc1ccc(C(=O)/C=C/c2cccs2)c(OC(=O)c2cccc([N+](=O)[O-])c2)c1, COc1ccc(/C=C\c2nc(=O)c3ccccc3o2)cc1, Cc1nc(SCc2ccc(Cl)cc2)ncc1C(=O)O, CC(C)CC(=O)Nc1ccc2c(c1)oc1ccccc12, CC(=O)Nc1cc2nn(-c3ccccc3)nc2cc1Cl
